Data: PubChem BioAssay (Tox21)
Records with an inconclusive call do not appear. Unmarked numbers belong to inactive results. Active and inactive are the calls of the source. Calls follow the shape of the dose curve; as a rule, active = well fitted inhibition curve with a large enough effect in the repeat runs; inconclusive = weak or mixed curves; inactive = no such curve, though single readings can be large or run the other way.

target: Cytochrome P450 3A4 (Homo sapiens) (UniProt P08684); test: Cytochrome P450 Family 3 Subfamily A Member 4 (CYP3A4) small molecule antagonists: luciferase reporter qHTS assay (AID 1671201); conditions: P450-Glo CYP3A4 enzyme, luciferin luminescence, 1 h; series mostly up to 115 µM; activity change, negative = inhibition: at the top concentration; also: nearly all actives have a fitted effect of over 50% in size
In short: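 P450-Glo CYP3A4 luminescent assay: compounds preincubated 10 min at room temperature with enzyme and proluciferin substrate, NADPH regeneration added, 1 h room-temperature reaction, stopped with luciferin detection reagent; luminescence read after 20 min. Ketoconazole positive control.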
% is scaled to controls: 0 for no effect and ±100 for the full control effect; potency is read from the fitted curve at half-maximal effect.

Cytochrome P450 3A4 (Homo sapiens), sequence (P08684 whole entry, looked up): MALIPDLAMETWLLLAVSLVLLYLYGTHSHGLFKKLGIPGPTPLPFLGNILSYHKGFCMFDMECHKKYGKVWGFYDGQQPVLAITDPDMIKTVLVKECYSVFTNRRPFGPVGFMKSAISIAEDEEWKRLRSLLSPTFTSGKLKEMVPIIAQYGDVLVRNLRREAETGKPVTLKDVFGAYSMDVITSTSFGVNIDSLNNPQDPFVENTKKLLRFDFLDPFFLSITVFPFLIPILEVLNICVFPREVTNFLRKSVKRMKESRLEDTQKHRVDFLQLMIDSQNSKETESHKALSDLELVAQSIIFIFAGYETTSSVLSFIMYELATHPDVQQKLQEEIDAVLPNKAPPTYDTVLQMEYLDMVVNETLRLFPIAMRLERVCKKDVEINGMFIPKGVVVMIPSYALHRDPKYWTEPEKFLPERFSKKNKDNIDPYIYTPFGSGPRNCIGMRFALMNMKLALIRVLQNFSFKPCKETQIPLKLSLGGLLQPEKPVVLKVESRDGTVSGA

Structure (SMILES) | activity change, negative = inhibition | Potency
COCCCN1CCC(NC(=O)c2cc(Cl)c(N)c3c2OCC3)CC1 | 12.1% [at 52.9 µM] | 
CN1CCN(C(c2ccccc2)c2ccccc2)CC1 | 22% [at 52.9 µM] | 
Nc1ccc(N)c2c1C(=O)c1ccccc1C2=O |  | 5.64 µM (active)
Cn1c(=O)cc(Oc2ccc(F)cc2F)c2cnc(NCC(C)(C)O)nc21 | 68.5% | 
CCOC(=O)C(F)(F)F | 7.86% | 
COc1cc2nc(N(C)CCCNC(=O)C3CCCO3)nc(N)c2cc1OC (configuration not stated) | -6.02% [at 52.9 µM] | 
COc1cc(Cl)c(OC)cc1N |  | 31.7 µM (active)
